# Measurements taken from PubChem BioAssay AID940 (Emory University Molecular Libraries Screening Center, 2007).
# Values joined by “and” are separate entries in the source; they are usually repeats but may differ in a detail not shown here. Equal values may be shown once. Screen size: about 260,000 compounds; about 2,200 (0.85%) were called active. This is one part of a sample in which actives are shown more often than they occur.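 How the source made its calls: active means compounds whose cAMP rise, as percent of the full-agonist control response, exceeds 60; inactive means the rest.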 Some structures have more than one record in an assay (separate samples or runs), and their calls can disagree.
# Biological target: Prostaglandin E2 receptor EP2 subtype (Homo sapiens) (UniProt P43116)
# Sequence (P43116 whole entry, looked up): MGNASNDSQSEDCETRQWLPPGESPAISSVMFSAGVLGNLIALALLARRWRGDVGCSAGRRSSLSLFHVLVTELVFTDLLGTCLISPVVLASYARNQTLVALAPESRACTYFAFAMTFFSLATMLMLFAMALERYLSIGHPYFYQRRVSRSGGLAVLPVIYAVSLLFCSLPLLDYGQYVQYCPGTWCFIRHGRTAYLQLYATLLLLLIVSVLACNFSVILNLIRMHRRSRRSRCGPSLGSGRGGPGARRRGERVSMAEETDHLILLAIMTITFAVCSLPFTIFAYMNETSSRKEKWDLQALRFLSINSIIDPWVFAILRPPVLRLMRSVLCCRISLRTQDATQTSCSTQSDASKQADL
# Assay: modulation of human EP2 prostaglandin signaling – cell-based, HTRF cAMP, PGE2 stimulation, primary screen (AID 940);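 further: rat C6 glioma line stably carrying human EP2 under a CMV promoter; the protocol text gives 20 µM as final concentration; 100% = response of wells given 1 µM PGE2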
# Conditions: EP2-expressing cells, cAMP HTRF FRET, PGE2 co-stimulation; at 25 µM; stronger effect = higher value
row,SMILES,induction
1,Cc1ccc(/C=N/NC(=O)CSc2ccccn2)o1,-4.32% (inactive)
2,COc1ccc(C2CC(c3cccs3)=NN2c2ccc(F)cc2)cc1OC (stereo unspecified),13.2% (inactive)
3,CC1(C)CCCC2(C)C3C1[C@@H](O)C2(C)C[C@H]3O (stereo partly specified),15.3% (inactive)
4,CCOC(=O)C1=C(c2ccccc2)NC(=S)NC1c1ccc(Cl)cc1 (stereo unspecified),47.1% (inactive)
5,Cc1cccc(Cn2c(N3CCN(c4ccccc4)CC3)nc3c2c(=O)n(C)c(=O)n3C)c1,67.6% (active)
6,CCc1ccccc1NC(=O)/C(=C/c1ccccc1)c1ccccc1,65.2% (active)
7,Cc1ccc(C2(O)CCN(Cc3cccc(OCc4ccccn4)c3)CC2)cc1,-1.87% (inactive)
8,CCC(c1nnnn1C1CCCC1)N(Cc1cccs1)Cc1cc2ccc(C)c(C)c2[nH]c1=O (stereo unspecified),49% (inactive)
9,CNC(=S)N(Cc1ccccc1)Cc1cc2cccc(C)c2[nH]c1=O,-48.1% (inactive)
10,CC1CCN(c2nc3c(c(=O)[nH]c(=O)n3C)n2CCCc2ccccc2)CC1,57.4% (inactive) and 67% (active)
11,O=[N+]([O-])c1ccc(Sc2nc3c(c(C(F)(F)F)n2)CCCC3)nc1,34.3% (inactive)
12,Cc1cccc2cc(CN(Cc3ccc4c(c3)OCO4)Cc3nnnn3C3CCCC3)c(=O)[nH]c12,42.4% (inactive)
13,CC1=CC(C)(C)N(C(=O)CSc2nccn2C)c2cc(C)ccc21,43.9% (inactive)
14,CCCCOc1ccc(-c2nnc(-c3ccco3)o2)cc1,66.9% (active)
15,CCOC(=O)C1=C(CN2CCCCCC2)NC(=O)NC1c1cccc([N+](=O)[O-])c1 (stereo unspecified),-9.45% (inactive)
16,Cc1ccc(CN(Cc2cc3cc4c(cc3[nH]c2=O)OCCO4)Cc2nnnn2C2CCCC2)cc1,2.08% (inactive)
17,O=C(CS(=O)(=O)c1cn(Cc2cccc(F)c2)c2ccccc12)N1CCCCC1,-10.4% (inactive)
18,CCN(CC)C(=O)CSc1nc2ccccc2c(=O)n1-c1ccccc1,-15.6% (inactive)
19,Cc1ccc2[nH]c(=O)c(C(c3nnnn3Cc3ccc(F)cc3)N3CCCC3)cc2c1 (stereo unspecified),-4.96% (inactive)
20,Cc1ccc(NC(=O)CSc2nccc(=O)[nH]2)c(C)c1,-21.1% (inactive)
21,COc1ccc(C)c(Cn2c(-c3nonc3N)nc3ccccc32)c1,69% (active)
22,CCOC(=O)c1sc2nc(C)nc(SCC(N)=O)c2c1C,9.11% (inactive)
23,CC(C)(C)OC(=O)N1CCC[C@H]1C(=O)c1nc2ccccc2s1,19.4% (inactive)

row,SMILES,induction
1,COc1cc(-c2nnc(SCC(=O)N3CCC(C)CC3)o2)cc(OC)c1OC,-36.6% (inactive)
2,CN1c2ncccc2C(=O)NC12CCN(C(=O)Cn1ncc3ccccc3c1=O)CC2,-10.6% (inactive)
3,CCCc1nc(SCC(=O)N2CCCC2)c2c(C)c(C)sc2n1,1.9% (inactive)
4,O=C(Cn1nc(-c2cccnc2)oc1=O)N1CCCC1,-282% (inactive)
5,CCn1c(CSc2nc(C)cc(C)n2)nnc1SCC(=O)Nc1cccc(C(F)(F)F)c1,-10.6% (inactive)
6,CC(C)(C)c1nn(-c2ccc(F)cc2)c2[nH]c(=O)c(CNCCc3ccncc3)cc12,-25.4% (inactive)
7,CC(C)Oc1c(Br)cc(Br)cc1/C=N/NC(N)=S,62% (active)
8,Cc1cc(-c2cnc(C)nc2C2CCN(C(=O)Cc3ccc(C)s3)CC2)on1,-15.1% (inactive)
9,Cc1ccc2cc(CN(Cc3ccccc3)C(c3nnnn3C3CCCCC3)C(C)C)c(=O)[nH]c2c1C (stereo unspecified),45.6% (inactive)
10,Cc1cc2nc(C(F)(F)F)cc(-c3cccs3)n2n1,19.1% (inactive)
11,O=C(Nc1ccccc1N1CCCCC1)c1ccc2nccnc2c1,87.1% (active)
12,Cn1c(=O)sc2cc(S(=O)(=O)NC3(c4ccccc4F)CC3)ccc21,-176% (inactive)
13,Cc1ccc(-n2c(SCC(=O)Nc3ccc4c(c3)OCO4)nnc2-c2ccoc2C)cc1,64.9% (active)
14,CCCC(=O)Nc1ccc(Cl)c(NC(=O)c2ccc(Br)o2)c1,6.2% (inactive)
15,CCOc1ccc(OCC)c(NC(=O)CSc2ncnc3sc(C)c(C)c23)c1,40.1% (inactive)
16,CCOC(=O)c1c(-c2ccc(C)cc2C)csc1NC(=O)CSc1nnnn1C,63.5% (active)
17,CC(=O)Nc1ccc(NC(=O)CN2CCCC(C)C2)c(Cl)c1 (stereo unspecified),-9.9% (inactive)
18,Cc1cc2c(cc3c(=O)n(CC(=O)N(Cc4ccncc4)C4CC4)nc(C)n32)s1,41.2% (inactive)
19,CCCn1cnc2sc(C)c(-c3ccc(Cl)cc3)c2c1=O,36.5% (inactive)
20,Cc1ccc(OCCCn2c(=O)oc3ccccc32)cc1,-12.8% (inactive)
21,NC(=O)COc1ccc(NC(=O)c2ccccc2-c2ccccc2)cc1,-20.6% (inactive)
22,COC(=O)c1sccc1NC(=O)CCC1CCCC1,11.9% (inactive)
23,CC(C)N(C(=O)CSc1nc(COc2ccccc2)nc2ccccc12)C(C)C,60.5% (active) and 78.3% (active)
